Experimental findings from PubChem BioAssay (NCATS) are described below.

Records with an inconclusive call do not appear. Where a call stands in place of a potency, no number is given. Active and inactive are the calls of the source. Calls follow the shape of the dose curve; as a rule, active = well fitted cell-killing curve with a large enough effect; inconclusive = small, poorly fitted or top-dose-only effect, or effect the other way; inactive = flat fitted curve, though single readings scatter.

The subject of the first assay is CAOV3. Put plainly: Primary qHTS to identify gynecologic anti-cancer compounds using libraries of approved drugs and bioactive compounds (AID 1345084). Also: nearly all actives have a fitted effect of over 55% in size. Particulars: Gynecologic cancer cell panel viability, ATPlite luminescence, 48 h; series mostly up to 57.5 µM. Summed up: (§1)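 48 h compound exposure at 37 C, 5% CO2; five-point qHTS. ATPlite luminescence readout of cell ATP.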
A general note: qHTS replaces the single test concentration by a dilution series.
In the case of `COc1ccc2cc(-c3nc(-c4ccc(S(C)=O)cc4)[nH]c3-c3ccncc3)ccc2c1` (stereo not drawn), the Potency entry is “inactive”.
On the same count and under the same terms, the value for `CCN(CC)CCNC(=O)c1ccc(N)cc1` was “inactive”; that for `CC(C)(C)c1cc(C(=O)O)c(NC(=O)Nc2ccc3[nH]ncc3c2)s1` was “inactive”; that for `COc1ccc2c(Oc3ccc(NC(=O)c4c(C)n(CC(C)(C)O)n(-c5ccccc5)c4=O)nc3)ccnc2c1` was “inactive”.
`CN(C)CCC(c1ccccc1)c1ccccn1` (stereo not drawn): the Potency entry was “inactive”.
Turning to `COC(=O)[C@@H]1[C@H]2C[C@H]3c4[nH]c5ccccc5c4CCN3C[C@@H]2CC[C@@H]1O`, the Potency entry was “inactive”.
On the same count and under the same terms, for `Cc1ccccc1C(C(=O)NC1CCCCC1)N(C(=O)Cn1ccnc1C)c1cccc(F)c1` (stereo not drawn) the value was “inactive”; for `Cc1c(NC(=O)c2ccc(C(C)(C)C)cc2)cccc1-c1cn(C)c(=O)c(Nc2ccc(C(=O)N3CCOCC3)cc2)n1`, “inactive”.
For `CCOC(=O)C1=C(N)Oc2ccc(Br)cc2C1C(C#N)C(=O)OCC` (stereo not drawn), the Potency entry was “inactive”.
Same read-out and setting: the value for `Cc1ccc(Nc2cc(-c3cccc(N4C(=O)c5ccccc5C4=O)c3)ncn2)cc1NS(C)(=O)=O` was “inactive”.
Still for that read-out and setting: for `CC(C)[C@H](CO)Nc1nc(Nc2ccc(C(=O)O)c(Cl)c2)c2ncn(C(C)C)c2n1` the value was “inactive”; for `CCCNC(=O)NS(=O)(=O)c1ccc(Cl)cc1`, “inactive”.
Consider `COc1cc2ncnc(-n3nc(-c4ccccn4)nc3N)c2cc1OC`, for which the Potency result was “inactive”.

The test system of the next assay is CASKI. The description is as above. The settings on record: Gynecologic cancer cell panel viability, ATPlite luminescence, 48 h; series mostly up to 57.5 µM. The gist of the method: as §1
For `O=C(O)c1cc(-c2ccccc2)nc2ccccc12`, the Potency entry is “inactive”.
On the same count and under the same terms, the value for `OC[C@@H](O)[C@H](O)[C@H](O)[C@@H](O)CO` was “inactive”; that for `O=C(NC1CCOCC1)c1ccc(-c2cc(-c3cn[nH]c3-c3ccccn3)ccn2)cc1` was “inactive”.
As to `CCN1CCC[C@H]1CNC(=O)c1cc(S(N)(=O)=O)ccc1OC`, the Potency result is “inactive”.
Still for that read-out and setting: for `COc1ccc(C2CC(c3ccccc3)=NN2c2ccc(S(N)(=O)=O)cc2)cc1` (stereo not drawn) the value was “inactive”; for `Clc1ccc(Cn2c(CN3CCCC3)nc3ccccc32)cc1`, “inactive”; for `O=C(O)Cc1cccc2ccccc12`, “inactive”.
Still for that read-out and setting: the value for `C[C@@H](O)[C@H]1C(=O)N2C(C(=O)O)=C(S[C@@H]3CN[C@H](C(=O)N(C)C)C3)[C@H](C)[C@H]12` was “inactive”.
Regarding `CC(=O)Oc1cc2c(s1)CCN(C(C(=O)C1CC1)c1ccccc1F)C2` (stereo not drawn), the Potency result was “inactive”.
For the molecule `CC(=O)CCCCn1c(=O)c2c(ncn2C)n(C)c1=O`, the Potency entry was “inactive”.
Turning to `O=C(CCN1CCN(C(=O)OCc2cc(Cl)cc(Cl)c2)CC1)c1ccc2[nH]c(=O)oc2c1`, the Potency entry was “inactive”.
Still for that read-out and setting: the value for `O=C(O)CCc1nc(-c2ccccc2)c(-c2ccccc2)o1` was “inactive”; that for `CNC(=O)c1ccc2cc(C3(O)CCn4cncc43)ccc2c1` (stereo not drawn) was “inactive”; that for `COc1ccccc1N1CCN(CCCNc2cc(=O)n(C)c(=O)n2C)CC1` was “inactive”.
Turning to `CS(=O)c1ccc(-c2nc(-c3ccc(F)cc3)c(-c3ccncc3)[nH]2)cc1` (stereo not drawn), the Potency entry is “inactive”.
For the molecule `CC(C)C(=O)Oc1ccc(CO)cc1[C@H](CCN(C(C)C)C(C)C)c1ccccc1`, the Potency entry was “inactive”.
Still for that read-out and setting: the value for `COc1ccc2cc(-c3nc(-c4ccc(S(C)=O)cc4)[nH]c3-c3ccncc3)ccc2c1` (stereo not drawn) was “inactive”.
As for `CCN(CC)CCNC(=O)c1ccc(N)cc1`, the Potency result is “inactive”.
The same measure, in the same setting: for `COc1ccc2c(Oc3ccc(NC(=O)c4c(C)n(CC(C)(C)O)n(-c5ccccc5)c4=O)nc3)ccnc2c1` the value was “inactive”; for `NC(=O)c1ccc2nc(-c3ccc(Oc4ccc(Cl)cc4)cc3)[nH]c2c1`, “inactive”; for `CN(C)CCC(c1ccccc1)c1ccccn1` (stereo not drawn), “inactive”.
On the same count and under the same terms, for `COC(=O)[C@@H]1[C@H]2C[C@H]3c4[nH]c5ccccc5c4CCN3C[C@@H]2CC[C@@H]1O` the value was “inactive”; for `O=C(Nc1ccccc1-c1cn2c(CN3CCNCC3)csc2n1)c1cnc2ccccc2n1`, “inactive”; for `Cc1ccccc1C(C(=O)NC1CCCCC1)N(C(=O)Cn1ccnc1C)c1cccc(F)c1` (stereo not drawn), “inactive”.
In the case of `Cc1c(NC(=O)c2ccc(C(C)(C)C)cc2)cccc1-c1cn(C)c(=O)c(Nc2ccc(C(=O)N3CCOCC3)cc2)n1`, the Potency entry is “inactive”.
Still for that read-out and setting: the value for `CCOC(=O)C1=C(N)Oc2ccc(Br)cc2C1C(C#N)C(=O)OCC` (stereo not drawn) was “inactive”; that for `Cc1ccc(Nc2cc(-c3cccc(N4C(=O)c5ccccc5C4=O)c3)ncn2)cc1NS(C)(=O)=O` was “inactive”.
Regarding `CC(C)[C@H](CO)Nc1nc(Nc2ccc(C(=O)O)c(Cl)c2)c2ncn(C(C)C)c2n1`, the Potency result was “inactive”.
On the same count and under the same terms, for `CCCNC(=O)NS(=O)(=O)c1ccc(Cl)cc1` the value was “inactive”; for `COc1cc2ncnc(-n3nc(-c4ccccn4)nc3N)c2cc1OC`, “inactive”.
